Experimental data published in PubChem BioAssay AID2384 (Southern Research Specialized Biocontainment Screening …, 2010).
Screen size: about 2,300 compounds; about 1,100 (48%) were called active. No rule for the calls is given here. So high a share suggests a set chosen from earlier hits. This is one part of the list. Entries with a potency or affinity are not part of this list.

Experiment: inhibitors in S. typhi counter-screen strain, dose response, counter-screen for PhoP regulon inhibitor project, fluorescence, 4 h (AID 2384)
Details: S. typhi GFP reporter counter-screen; series mostly up to 150 µM

Row | SMILES | inhibition
1 | C=CCN(c1ccccc1)S(=O)(=O)c1cccc2cccnc12 | inactive
2 | CC1CC(C)CN(S(=O)(=O)c2cccc3cccnc23)C1 (configuration not stated) | inactive
3 | Cc1cc(C(=O)OCC(=O)Nc2cccc(S(=O)(=O)N3CCOCC3)c2)c(C)o1 | inactive
4 | Cc1nc(N=Nc2ccc(O)cc2)n[nH]1 | inactive
5 | Cc1cccc(-n2ccnc2CN2CCN(C3CCCC3)C(CCO)C2)c1 (configuration not stated) | inactive
6 | O=C1c2[nH]nc(-c3ccccc3O)c2C(c2ccc(F)cc2)N1CC1CCCO1 (configuration not stated) | inactive
7 | COc1ccccc1-c1cc2nc(C)c(CCC(=O)NC(C)CCc3ccco3)c(C)n2n1 (configuration not stated) | inactive
8 | O=C(/C=C/c1ccc(Cl)cc1)NCCCn1ccnc1 | inactive
9 | O=C(NCCCn1ccnc1)c1cc2c(ccc3ccccc32)o1 | inactive
10 | CC(=O)CC1OC(=O)C(Br)=C1NCc1ccccc1 (configuration not stated) | inactive
11 | Cc1ccc(-n2c(Cc3noc4ccccc34)n[nH]c2=S)cc1 | inactive
12 | CCn1c(-c2ccncc2)n[nH]c1=S | inactive
13 | O=C(OCCCN1C(=O)c2ccccc2C1=O)c1ccco1 | inactive
14 | OCC[C@H]1C[C@H](O)[C@@H](O)[C@@]2(Cc3ccccc3CO2)O1 | inactive
15 | Cc1ccc(N(CC(=O)Nc2c(C)n(C)n(-c3ccccc3)c2=O)S(C)(=O)=O)cc1C | inactive
16 | Oc1ccc(C=NC2CCCCC2)c(O)c1 | inactive

Row | SMILES | inhibition
17 | Cc1nc2ccccc2nc1N/N=C/c1ccc(O)cc1O | inactive
18 | CCN(CCCNC(=O)c1cn(CC)c2ccc(S(=O)(=O)N(C)C)cc2c1=O)c1cccc(C)c1 | inactive
19 | Clc1ccc(CONc2ncnc3nonc23)c(Cl)c1 | inactive
20 | COc1ccc(OC)c(C2=NO[C@@H]3C(=O)N(c4cc(Cl)ccc4OC)C(=O)[C@H]23)c1 | inactive
21 | CC(C)(C)CC(=O)Nc1nnc(SCC(=O)N2CCCCC2)s1 | inactive
22 | Cc1cc(C)c(S(=O)(=O)Nc2ccccc2C(=O)OCC(=O)NCc2ccccc2)c(C)c1 | inactive
23 | CC1Cc2ccccc2N1S(=O)(=O)c1cccc(C(=O)N2CC(=O)Nc3ccccc32)c1 (configuration not stated) | inactive
24 | O=[N+]([O-])c1ccc(-c2cnc(NO)nc2)cc1 | inactive
25 | Cn1c(-c2ccc(Cl)cc2)cnc1N | inactive
26 | CCC(O)CNc1nc(SC)nc2sc3c(c12)CCN(C)C3 (configuration not stated) | inactive
27 | c1ccc(CSc2ccc(-c3cccs3)nn2)nc1 | inactive
28 | COc1ccc(C(=O)C[n+]2cc(Br)cc3ccccc32)cc1[N+](=O)[O-] | inactive
29 | c1ccc2c(Nc3nnc(-c4ccncc4)s3)cccc2c1 | inactive
30 | O=C(N/N=C/c1cccnc1)c1ccc(F)cc1 | inactive
31 | Clc1ccc(N/N=C/c2cccs2)nn1 | inactive
32 | CC(/C=C\c1cccnc1)=C/C(=O)O | inactive
